The values that follow come from PubChem BioAssay (NCI).

This assay in a line: NCI Yeast Anticancer Drug Screen. Data for the rad14 strain (AID 159).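 Also: 0% = growth of vehicle-treated control cultures.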 Conditions: S. cerevisiae rad14 strain growth inhibition, hits give high values. The protocol:
Growth inhibition of yeast strains with defined genetic alterations is measured as a screen for potential anti-cancer activity. Selected strains with alterations in DNA damage repair or cell cycle control were exposed to compounds and growth inhibition was measured relative to vehicle treated controls. The strain used in this assay is rad14

Compounds without any hit were thinned out: in the full panel of roughly 79,000, 15% have a hit. Values without a mark were called inactive. Active and inactive are the calls of the source. Rule as the data show it: active = growth inhibition above about 70%; inactive = the rest.

As to `Cc1ccc(Cl)cc1NC(=O)OCCN(C)C(=O)Nc1cc(Cl)ccc1C`, the growth inhibition was -26% (at 1.2 µM); -25% (at 3.7 µM); -31% (at 11.0 µM); -39% (at 33.0 µM); -15% (at 100.0 µM).

On to `Cc1c(C)c(C)c(CSC(=N)N)c(C)c1C`, for which the growth inhibition reads like this: (at 1.2 µM) -31%; (at 3.7 µM) -27%; (at 11.0 µM) -12%; (at 33.0 µM) 85% (active); (at 100.0 µM) 98% (active).

As for `Cc1ccc(CC2(OCCN(C)C)CCC(C(C)(C)C)CC2)cc1` (stereo not given), the growth inhibition runs as follows: (at 1.2 µM) -7%; (at 3.7 µM) -3%; (at 11.0 µM) 15%; (at 33.0 µM) 92% (active); (at 100.0 µM) 98% (active).

On to `CCOC(=O)C(Br)C(Br)c1ccccc1Cl` (stereo not given), for which the growth inhibition reads like this: (at 1.2 µM) 0%; (at 3.7 µM) 10%; (at 11.0 µM) 47%; (at 33.0 µM) 98% (active); (at 100.0 µM) 99% (active).

In the case of `NC(N)=NS(=O)(=O)c1ccc(Nc2c3ccccc3nc3c(C(=O)NCCO)cccc23)cc1`, the growth inhibition is, setting by setting: (at 1.2 µM) 0%; (at 3.7 µM) -1%; (at 11.0 µM) -2%; (at 33.0 µM) 2%; (at 100.0 µM) 17%.

For the compound `CCC(C)(C)c1ccc(Oc2cccc(C(=O)O)c2)cc1`, the growth inhibition reads like this: (at 1.2 µM) -6%; (at 3.7 µM) -14%; (at 11.0 µM) 2%; (at 33.0 µM) 54%; (at 100.0 µM) 72% (active).

For the compound `Nc1n[n+]([O-])c2ccc(Cl)cc2[n+]1[O-]`, the growth inhibition is 12% (at 1.2 µM); 32% (at 3.7 µM); 71% (active) (at 11.0 µM); 89% (active) (at 33.0 µM); 96% (active) (at 100.0 µM).

For the compound `COc1ccc(NC(=O)CC2SC(=Nc3ccccc3C)NC2=O)c([N+](=O)[O-])c1` (stereo not given), the growth inhibition is -2% (at 1.2 µM); -2% (at 3.7 µM); 1% (at 11.0 µM); 10% (at 33.0 µM); 97% (active) (at 100.0 µM).
